Screening data deposited in PubChem BioAssay by National Center for Advancing Translational Sciences (NCATS).
MLL CXXC-DNA inh: inhibitors of human MLL CXXC domain-DNA interaction. Q03164. MLL-CXXC / FITC-HOXA9 DNA fluorescence polarization. Potency, µM (top dose mostly 115 µM), for the others: top-dose activity change, negative = inhibition, hits mostly inhibitors. 290,000 compounds, 0.037% hits; active = well fitted inhibition curve with a large enough effect in the polarisation, with a control signal flat, not every such curve was filed as active; inconclusive = small, poorly fitted or top-dose-only effect, or effect the other way, or a change in a side signal; inactive = no such curve, though single readings can be large or run the other way; the % refers to the polarisation; also: potency is read from the fitted curve at half-maximal effect
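Steps: dispense CXXC domain solution (7 uM) → pin compounds or unlabeled HOX-A9 DNA control → 5 min ambient → add FLSN-HOX-A9 solution (50 nM) → spin → 30 min ambient → fluorescence polarization. Tris pH 7.5/NaCl/DTT/BSA buffer.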
Menin MLL FP FL: menin-MLL binding inhibition, fluorescein peptide; Fluorescence polarization, fluorescein-MLL peptide displacement from menin; FP activity change, % at 61.4 µM; 290,000 tested, under 10 active; active = well fitted curve in the direction sought with a large enough effect in the polarisation, not every such curve was filed as active; inconclusive = small, poorly fitted or top-dose-only effect, or effect the other way, or a change in a side signal; inactive = no such curve, though single readings can be large or run the other way; the % refers to the polarisation; also: % of control where 0% means no effect
B2AR arrestin: agonists driving beta-arrestin recruitment to human beta2-adrenergic receptor; beta-arrestin recruitment to beta2AR, cell-based reporter; Potency, µM (series often up to 46.1 µM), without a hit: at the top dose activation, usual class: activators; 330,000 compounds, 0.02% hits; AID 492947; active = well fitted activation curve with a large enough effect; inconclusive = small, poorly fitted or top-dose-only effect;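 also: potency is read from the fitted curve at half-maximal effect; 0% = DMSO controls and full agonism = EC100 isoproterenol or metaproterenol; nearly all actives have a fitted effect of over 65% in size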
Target sequence (P07550 whole entry, looked up): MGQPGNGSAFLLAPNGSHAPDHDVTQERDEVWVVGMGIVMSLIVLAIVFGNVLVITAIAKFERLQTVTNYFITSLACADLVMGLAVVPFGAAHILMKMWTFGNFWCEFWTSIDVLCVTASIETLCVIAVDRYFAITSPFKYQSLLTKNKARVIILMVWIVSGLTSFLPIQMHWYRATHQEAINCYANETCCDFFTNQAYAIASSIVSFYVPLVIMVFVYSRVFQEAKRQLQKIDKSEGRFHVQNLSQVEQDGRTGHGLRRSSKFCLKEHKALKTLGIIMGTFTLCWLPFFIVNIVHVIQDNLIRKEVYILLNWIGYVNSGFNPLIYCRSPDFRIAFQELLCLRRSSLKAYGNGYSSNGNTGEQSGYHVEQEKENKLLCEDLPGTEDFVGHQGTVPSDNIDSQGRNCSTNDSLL
Menin-MLL TR inh: displaces Texas Red mutant MLL peptide from human menin | O00255 | Menin + Texas Red MLL mutant peptide, fluorescence polarization | Potency, µM (titrated, usually from 61.6 µM), inactives show top-dose FP activity change, negative = inhibition, hits mostly inhibitors | 270,000 compounds, 0.23% hits | AID 1768; active = well fitted inhibition curve with a large enough effect in the polarisation, with a control signal flat, not every such curve was filed as active; inconclusive = small, poorly fitted or top-dose-only effect, or effect the other way, or a change in a side signal; inactive = no such curve, though single readings can be large or run the other way; the % refers to the polarisation; also: potency is read from the fitted curve at half-maximal effect; % of control where 0% means no effect
Chronic BCR inh: blocks chronic active B-cell receptor signaling; ABC-DLBCL IkBa-CBG/CBR reporter, luminescence ratio, 4 h; Potency, µM (titrated, usually from 46.1 µM), for inactives: at the top dose activity change, negative = inhibition, actives largely listed as inhibitors; 340,000 compounds, 0.05% hits; active = well fitted inhibition curve with a large enough effect in the signal ratio, with a control signal flat, not every such curve was filed as active; inconclusive = small, poorly fitted or top-dose-only effect, or effect the other way, or a change in a side signal; the % refers to the signal ratio;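 also: potency is read from the fitted curve at half-maximal effect; plate controls were basal doxycycline-induced cells for no effect and cells given 10 µM MG132 for full effect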
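Concentration-response series (up to 46 uM) were applied to TMD8 dual-reporter cells for 4 h at 37C with doxycycline. Green/red ratio, after filter-overlap correction, defined %Activity; red signal alone was normalised to basal cells and zero luminescence.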
PTAP TSG101 blk: blocks PTAP/TSG101 interaction to inhibit HIV-1 budding | Q99816 | Fluorescence polarization, FITC-PTAP peptide / Tsg101 binding | Potency, µM (series often up to 115 µM), without a hit: top-dose activity change, negative = inhibition, usual class: inhibitors | 340,000 tested, under 10 active; active = well fitted inhibition curve with a large enough effect in the main read-out, with a control signal flat, not every such curve was filed as active; inconclusive = small, poorly fitted or top-dose-only effect, or effect the other way, or a change in a side signal; inactive = no such curve, though single readings can be large or run the other way; also: potency is read from the fitted curve at half-maximal effect; % of control where 0% means no effect
Target sequence (Q99816 whole entry, looked up): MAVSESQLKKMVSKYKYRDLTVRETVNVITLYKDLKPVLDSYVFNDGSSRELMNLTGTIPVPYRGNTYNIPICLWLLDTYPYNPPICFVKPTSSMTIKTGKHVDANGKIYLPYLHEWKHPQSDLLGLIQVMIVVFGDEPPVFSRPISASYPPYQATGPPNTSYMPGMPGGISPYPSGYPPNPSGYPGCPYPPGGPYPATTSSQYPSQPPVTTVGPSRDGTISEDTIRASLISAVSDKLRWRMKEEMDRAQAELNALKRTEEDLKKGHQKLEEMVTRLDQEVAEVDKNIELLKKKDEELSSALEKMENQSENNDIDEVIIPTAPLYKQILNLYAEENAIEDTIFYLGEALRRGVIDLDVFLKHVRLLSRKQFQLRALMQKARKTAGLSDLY
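Fluorescence anisotropy tracks displacement of a FITC-tagged PTAP peptide (50 nM) from the Tsg101 binding domain (10 uM), following a 20 min room-temperature incubation at pH 7.5.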
An asterisk follows results filed as active; ? = inconclusive; · = not tested or not shown; [ ] = another dose, or the depositor's remark. This is one part of a sample in which hits are shown more often than they occur.

SMILES	MLL CXXC-DNA inh	Menin MLL FP FL	B2AR arrestin	Menin-MLL TR inh	Chronic BCR inh	PTAP TSG101 blk
Oc1c(Cl)cc(CN2CCOCC2)c2cccnc12	·	·	2.7%	·	-9.9%	-3.1%
O=C(Oc1c(CN2CCOCC2)cc(Cl)c2cccnc12)c1ccccc1	-7.0%	-6.7	?	-13.2%	?	0.8%
C=CCn1c(-c2ccc(Cl)cc2)c[nH]c1=S	9.1%	-0.2	20µM*	3.9%	?	-7.0%
Cc1c2cnn(CC(=O)Nc3c(F)c(F)cc(F)c3F)c(=O)c2c(C)n1Cc1ccccc1F	4.4%	?	2.9%	12.6µM*	?	-3.9%
COc1cc2c(cc1OC)C(CC#N)=NC(C)(C)C2	-1.1%	0.2	-0.9%	-0.9%	16.4µM*	-0.2%
CN1CCN(Cc2cc(COCc3ccccc3)c3cccnc3c2O)CC1	0.5%	4.1	2.51µM*	?	?	-4.8%
Oc1ccc(CN2CCN(Cc3ccccc3)CC2)c2cccnc12	0.5%	2.8	-0.2%	9.8%	0.0%	-0.7%
O=C(Nc1cccc2ccccc12)c1cc2c(cc1Br)OCO2	11.1%	7.1	-0.1%	17.1%	11.2µM*	-1.5%
CC(C)(C)/C(O)=C/c1nc2ccccc2[nH]c1=O	-2.3%	-1.4	0.3%	-17.0%	1.0%	-0.6%
Cn1nc(-c2ccc(C(=O)NCCO)cc2)c2ccccc2c1=O	-2.7%	-0.7	5.62µM*	·	-14.7%	-6.5%
CCCCCCCCCCCCCCCCn1cc[n+](Cc2ccccc2)c1C	·	-19.6	·	22.4µM*	·	·
COc1ccccc1C1CC(=O)Nc2cc3c(cc21)OCCO3 (configuration not stated)	-5.1%	4.9	-0.7%	-22.6%	23.1µM*	-9.0%
CNC(=O)N(O)C1N(/N=C/c2cccs2)C(=S)SC1(C)C (configuration not stated)	0.0%	4.2	-0.3%	·	14.3%	-1.6%
COc1ccccc1C(=O)COC(=O)Cc1c[nH]c2ccccc12	·	·	0.0%	·	?	-0.2%
CC1=NN(C(N)=S)C(=O)C1N=Nc1ccccc1O (configuration not stated)	22.2%	9.9	0.3%	5.4%	-0.8%	0.4%
Cc1cccc(-n2ncc3c(N4CCN(c5ccccc5)CC4)ncnc32)c1	·	·	·	·	16.0%	·
CC(C)Cc1ccc(C(=O)NCc2ccc3c(c2)OCO3)o1	13.7%	2.0	0.2%	-20.0%	?	-1.4%
CCOC(=O)C(=Cc1ccc(Br)cc1)C(=O)OCC	-6.7%	3.9	-0.7%	28.2µM*	?	-12.9%
CCOc1ccc2nc(N3C(=O)CNC3=S)sc2c1	15.6%	-4.7	3.98µM*	·	?	-1.1%
COCCCNC(=O)/C(C#N)=C/c1c(N2CCN(c3ccc(OC)cc3)CC2)nc2c(C)cccn2c1=O	2.1%	-29.1	0.2%	28.2µM*	?	-1.2%
CCCNS(=O)(=O)c1cccc(C(=O)OCc2cc(=O)oc3cc(OC)ccc23)c1	25.3%	3.4	0.3%	22.0%	12.6µM*	-4.4%
CCOc1ccc(N=C2NC(=O)S/C2=C\c2ccc(N(C)C)cc2)cc1	1.5%	?	0.0%	31.6µM*	?	?
COc1ccc(NC(=O)Cn2cccc2)c(OC)c1	-3.1%	-0.1	-0.1%	·	9.8%	-9.2%
COC(=O)c1c(-n2c(C)cc(C=O)c2C)sc2c1CCCC2	23.8%	3.0	1.0%	28.2µM*	?	-5.6%
O=C(CCC(=O)c1ccc(F)cc1)Nc1cccc(S(=O)(=O)Nc2cccc(Cl)c2)c1	10.4%	1.2	5.9%	?	?	-0.6%
SMILES	MLL CXXC-DNA inh	Menin MLL FP FL	B2AR arrestin	Menin-MLL TR inh	Chronic BCR inh	PTAP TSG101 blk
COc1cc(/C=N/NC(=O)c2[nH]nc3c2CCc2ccccc2-3)ccc1O	?	-18.8	-1.0%	-1.3%	20.6µM*	-8.9%
CCN(CC)c1ccc(N=Cc2ccccc2[N+](=O)[O-])cc1	6.7%	0.6	-1.0%	17.8µM*	-7.1%	-0.1%
Cc1nn(-c2ccccc2)c(C)c1/C=N/NC(=O)c1cc(-c2cccs2)[nH]n1	-5.8%	4.6	2.0%	27.0%	18.4µM*	-3.9%
CS(=O)(=O)n1nc(-c2ccc(Cl)cc2)nc1N	-14.3%	0.2	0.0%	3.8%	?	-0.1%
Cc1ccc(O)c(Nc2c3ccccc3nc3ccccc23)c1	30.4%	-12.2	-0.7%	12.6µM*	8.8%	-1.2%
COc1ccc(CN(C(=S)Nc2ccccc2)C2CC(=O)N(c3ccc(F)cc3)C2=O)cc1 (configuration not stated)	20.4%	1.2	7.0%	-3.3%	-0.1%	-0.8%
O=[N+]([O-])c1ccc(N2CCN(Cc3ccccc3)CC2)nc1	1.1%	4.0	0.0%	15.8%	2.8%	-1.8%
Oc1c(CN2CCc3ccccc3C2)cc(Cl)c2cccnc12	12.8%	-3.6	7.08µM*	-13.2%	?	-10.9%
CCOc1ccc2nc(SCC(=O)Nc3ccc(S(=O)(=O)N4CCCC4)cc3)c(C)cc2c1	5.2%	0.3	0.4%	·	0.0%	2.4%
O=C1/C(=C/c2cccs2)Cc2ccccc21	7.4%	8.6	3.6%	25.7%	18.1%	-3.7%
Cc1ccccc1OCCn1cnc2c(N)ncnc21	6.0%	-0.3	-0.1%	-9.5%	18.4µM*	-12.2%
COC(=O)c1ccc(NC(=O)COc2ccc(C3C(C#N)=C(N)Oc4c3ccc3ccccc43)cc2OC)cc1 (configuration not stated)	32.7%	-1.2	-0.4%	?	16.8%	-1.5%
CN(CCO)C(=O)c1ccc(-c2nn(C)c(=O)c3ccccc23)cc1	-3.4%	3.7	6.0%	-2.7%	?	-3.0%
Cc1nc(NC(=O)c2cnccn2)ccc1Br	32.4%	-6.0	-0.5%	16.3%	1µM*	-2.7%
NC(=O)C1(N2CCCCC2)CCN(S(=O)(=O)c2cc(Cl)sc2Cl)CC1	-6.2%	5.5	-0.3%	·	1.9%	-0.6%
CCCCn1c(N)c(N(CCC(C)C)C(=O)c2cccc(S(=O)(=O)N3CCN(C)CC3)c2)c(=O)[nH]c1=O	·	·	-0.5%	·	-7.3%	2.1%
Cc1ccc(-c2ccc(/C=N/NC(N)=S)o2)cc1	1.2%	5.3	?	·	22.4µM*	-5.0%
COc1ccc(NS(=O)(=O)c2cc(-c3cnc(C4CC4)o3)ccc2C)cc1	-2.2%	·	0.1%	·	12.6µM*	0.8%
COc1ccc(N2C(=O)CS/C2=N\C(=S)Nc2ccccc2)cc1	-3.6%	4.8	5.62µM*	·	10µM*	-4.0%
O=C(NNC(=S)Nc1ccccc1)c1cccc(Br)c1	-15.2%	-1.0	-0.2%	?	?	-0.9%
O=C(NNC(=O)c1cc2cc3ccccc3nc2s1)c1ccc(F)cc1	30.4%	1.8	0.1%	3.16µM*	2.9%	-4.6%
